Test results reported in PubChem BioAssay AID2283109 (EPA ToxCast).
Calls of active or inactive are those of the source. The calls were made as follows: active = hit-call score of the fitted dose curve at least 0.9, where 1 is the maximum; inactive = score below 0.9.

These compounds were tested against human CYP3A5, CYP3A5 (gene 1577) (UniProt P20815) (assay: NVS_ADME_hCYP3A5: NovaScreen (NVS) CYP450-related Enzyme Activity (ADME) Assay for human CYP3A5).
Experimental: NVS_ADME_hCYP3A5 is a biochemical, single-readout assay that uses extracted gene-proteins in a cell-free assay. Measurements were taken 0.5 hour after chemical dosing in a 96-well plate.NVS_ADME_hCYP3A5 is one of one assay component(s) measured or calculated from the NVS_ADME_hCYP3A5 assay. It is designed to make measurements of enzyme activity, a form of enzyme reporter, as detected with fluorescence intensity signals by Fluorescence technology.Data from the assay component NVS_ADME_hCYP3A5 was analyzed into 1 assay endpoint. This assay endpoint, NVS_ADME_hCYP3A5, was analyzed in the positive analysis fitting direction relative to Acetonitrile as the negative control and baseline of activity. Using a type of enzyme reporter, loss-of-signal activity can be used to understand changes in the enzymatic activity as they relate to the gene CYP3A5. Furthermore, this assay endpoint can be referred to as a primary readout, because this assay has produced multiple assay endpoints where this one serves a enzymatic activity function. To generalize the intended target to other relatable targets, this assay endpoint is annotated to the cyp intended target family, where the subfamily is xenobiotic metabolism.
Binding assays used specific radioligands (tritiated, iodinated) with non-radioactive competitive displacement ligands in agonist or antagonist protocols (as indicated) and various reference compounds and inhibitors to titrate specific binding to receptors and transporters. Most enzyme assays (CYPs, kinases, phosphatases, proteases, HDACs) used recombinant protein and specific substrates (fluorescence mostly, some colorimetric and radioactive) and inhibitors, followed by a biochemical separation of substrate and product. All assays for the biochemical HTS were initially run in duplicate at a single concentration (10 uM for CYP450 assays and 25 uM for all others). […]

Chain of human CYP3A5, CYP3A5 (gene 1577) (P20815 whole entry, looked up): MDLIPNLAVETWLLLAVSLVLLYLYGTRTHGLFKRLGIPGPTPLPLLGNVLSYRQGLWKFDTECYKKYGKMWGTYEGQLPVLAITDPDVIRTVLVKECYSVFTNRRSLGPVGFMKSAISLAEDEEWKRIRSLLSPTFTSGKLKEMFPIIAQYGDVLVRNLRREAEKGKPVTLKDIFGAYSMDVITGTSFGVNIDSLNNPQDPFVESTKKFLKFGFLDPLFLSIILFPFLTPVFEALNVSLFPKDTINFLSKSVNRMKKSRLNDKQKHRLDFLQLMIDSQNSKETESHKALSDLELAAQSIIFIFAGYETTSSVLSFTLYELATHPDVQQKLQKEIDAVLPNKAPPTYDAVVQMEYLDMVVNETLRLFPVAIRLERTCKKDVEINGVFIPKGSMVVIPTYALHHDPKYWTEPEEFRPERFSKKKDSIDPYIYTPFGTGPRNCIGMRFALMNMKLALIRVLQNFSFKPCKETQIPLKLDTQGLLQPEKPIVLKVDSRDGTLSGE

Structure (SMILES)	outcome	AC50
COC(=O)Nc1cccc(OC(=O)Nc2cccc(C)c2)c1	inactive	–
Clc1ccc(C2(Cn3cncn3)CC(Br)CO2)c(Cl)c1 (stereo not drawn)	–	0.557 µM (active)
COP(=S)(OC)Oc1ccc(Sc2ccc(OP(=S)(OC)OC)cc2)cc1	–	13.5 µM (active)
